Outcome and Potency data for 10 compounds are collected here from PubChem BioAssay (NCATS).

Records with an inconclusive call do not appear. Calls of active or inactive are those of the source. Unless noted, calls come from the whole dose curve; as a rule, active = well fitted curve in the direction sought with a large enough effect; inconclusive = small, poorly fitted or top-dose-only effect, or another doubt; inactive = no such curve, though single readings can be large; an effect the other way counts as inactive or inconclusive.

Assay [1] in a line: Cellular Toxicity (caspase-3) Hek293 (AID 664).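 Note: cells exposed to compound for 16 h at 37 °C before readout.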 To be noted: HEK293 caspase-3 activation, DMSO = 0%, 100 µM tamoxifen = 100%; series mostly up to 92.2 µM. In outline: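 Apoptosis readout: Caspase-Glo 3/7 signal in human HEK293 cells following 16-hour compound incubation. Responses scaled between DMSO baseline and 100 uM tamoxifen.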
The nature of assay [2]: MultiTox-Fluor Cytotoxicity Assay - LYMP1-001 - Live Cells (AID 947). To be noted: LYMP1-001 lymphoblastoid cells, live-cell protease fluorescence viability; series mostly up to 92.2 µM.
Assay [3] in a line: Cell Viability - LYMP1-002 - Assay at 16 hr (AID 948). The conditions noted are these: LYMP1-002 lymphoblastoid cell viability; series mostly up to 92.2 µM. In outline: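 LYMP1-002 human lymphoblastoid cells, 2500/well, were treated with compounds for 16 hr at 37 C in complete medium. Viability was read as intracellular ATP by CellTiter-Glo luminescence, and AC50 was derived from a Hill fit to concentration-response data.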

Assay [4] can be described thus: MultiTox-Fluor Cytotoxicity Assay - LYMP1-002 - Dead Cells (AID 960). Note: nearly all actives have a fitted effect of over 60% in size. Note: potency is the fitted concentration of half-maximal effect. To be noted: LYMP1-002 lymphoblastoid cells, dead-cell protease fluorescence; series mostly up to 46.1 µM. In outline: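 Concentration-dependent increases in membrane-leaked protease activity are quantified in LYMP1-002 cells after 16 hr treatment; values are normalized against DMSO and tetraoctylammonium bromide (15 uM) controls and AC50 derived by Hill modeling.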

The nature of assay [5]: MultiTox-Fluor Cytotoxicity Assay - LYMP1-003 - Live Cells (AID 962).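 Note: cells exposed to compound for 16 hours at 37 °C; cytotoxic hits lower the live-cell protease signal.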 The conditions noted are these: LYMP1-003 lymphoblastoid cells, MultiTox-Fluor live-cell protease fluorescence; series mostly up to 92.2 µM. The essentials:
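Human lymphoblastoid line LYMP1-003 in complete culture medium, treated 16 hr with titrated compounds. Viable cells quantified via cell-permeant GF-AFC substrate fluorescence; AC50 derived by Hill fitting.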

The nature of assay [6]: Cell Viability - LYMP1-003 - Assay at 24 hr (AID 963). To be noted: LYMP1-003 lymphoblastoid cell viability; series mostly up to 92.2 µM. In outline: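 The lymphoblastoid line was treated with titrated compounds for 24 hours, and viable cell number estimated from luciferase-based ATP luminescence.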
The nature of assay [7]: Cell Viability - LYMP2-011 (AID 969). Note: nearly all actives have a fitted effect of over 60% in size. Note: potency is the fitted concentration of half-maximal effect. The conditions noted are these: LYMP2-011 lymphoblastoid cells viability; series mostly up to 92.2 µM. The essentials: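 Cells seeded at 2500 per well rest 5 hr before compound addition, then incubate 24 hr at 37 C. CellTiter-Glo reagent is added for 30 min at room temperature before luminescence detection.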
Assay [8] in a line: Cell Viability - LYMP2-015 (AID 971). Note: nearly all actives have a fitted effect of over 55% in size. Note: potency is the fitted concentration of half-maximal effect. The conditions noted are these: LYMP2-015 lymphoblastoid cell viability; series mostly up to 92.2 µM. The essentials: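 AC50 values reflect Hill-model fits of ATP-based luminescence (CellTiter-Glo) from a human lymphoblastoid line, 2500 cells/well, treated 24 hr at 37 C.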
A short description of assay [9]: Cell Viability - LYMP2-021 (AID 974).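 Note: compound exposure lasts 24 hours at 37 °C; nearly all actives have a fitted effect of over 55% in size.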 Note: potency is the fitted concentration of half-maximal effect. The conditions noted are these: LYMP2-021 lymphoblastoid cells viability; series mostly up to 92.2 µM. In outline: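 In qHTS format, compounds are tested against 2500 lymphoblastoid cells per well for 24 h; viable cell number is inferred from ATP-driven luciferase light, and Hill-equation fitting yields AC50 values.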
Assay [10] is described as follows: Cell Viability - LYMP2-023 (AID 975).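 Note: cellular ATP measured by luciferase luminescence as viability proxy; cells exposed to compound for 24 hours at 37 °C; nearly all actives have a fitted effect of over 55% in size.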 To be noted: LYMP2-023 lymphoblastoid cell viability; series mostly up to 92.2 µM. The essentials:
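In this qHTS, ATP-based luciferase luminescence (CellTiter-Glo) is quantified in human lymphoblastoid cells after 24 hr compound treatment at 37 C; tetraoctylammonium bromide serves as positive control. Concentration-response curves are Hill-fitted to give AC50.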

Assay [11] in a line: Cell Viability - LYMP2-006 (AID 978). Note: nearly all actives have a fitted effect of over 60% in size. Note: potency is the fitted concentration of half-maximal effect. To be noted: LYMP2-006 lymphoblastoid cell viability, qHTS; series mostly up to 92.2 µM. In outline: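 Human lymphoblastoid cells (LYMP2-006), 2500/well in complete medium, were treated with compound for 24 hr at 37 C. Cellular ATP was read by CellTiter-Glo luminescence after 30 min, and AC50 values came from Hill-equation fits of concentration-response data.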
(qHTS replaces the single test concentration by a dilution series.)

A short description of assay [12]: Cell Viability - LYMP2-008 (AID 980).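 Note: cells exposed to compound for 24 h at 37 °C; nearly all actives have a fitted effect of over 60% in size.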 To be noted: LYMP2-008 lymphoblastoid cell viability, qHTS; series mostly up to 92.2 µM. In outline: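 Measured: ATP-dependent luminescence, proportional to viable cell number, in human lymphoblastoid cells treated 24 hr with compound in complete culture medium. Values are AC50s from Hill-equation modelling of qHTS titrations.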

The nature of assay [13]: Cell Viability - LYMP2-012 (AID 982).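 Note: cellular ATP by luciferase luminescence where a drop means cytotoxicity; cells exposed to compound for one day before reading; nearly all actives have a fitted effect of over 55% in size.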 The conditions noted are these: LYMP2-012 lymphoblastoid cell viability qHTS; series mostly up to 92.2 µM.
A short description of assay [14]: Cell Viability - LYMP2-014 (AID 983).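 Note: cells exposed to compound for 24 h at 37 °C; nearly all actives have a fitted effect of over 50% in size.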 The conditions noted are these: LYMP2-014 lymphoblastoid cells, viability qHTS; series mostly up to 92.2 µM. The essentials: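 Quantitative HTS in lymphoblastoid cells: 24 hr compound exposure, then CellTiter-Glo ATP luminescence. Positive control was tetraoctylammonium bromide, 6.4pM to 92 uM.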
A short description of assay [15]: Cell Viability - LYMP2-018 (AID 985). Note: nearly all actives have a fitted effect of over 50% in size. Note: potency is the fitted concentration of half-maximal effect. To be noted: LYMP2-018 lymphoblastoid cells, viability (qHTS); series mostly up to 92.2 µM. In outline: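 In this qHTS viability assay, cells are treated for 24 hr and cellular ATP is quantified by luciferase-based luminescence, with tetraoctylammonium bromide as positive control.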
A short description of assay [16]: Cell Viability - LYMP2-020 (AID 986). Note: potency is the fitted concentration of half-maximal effect. To be noted: series mostly up to 92.2 µM. The essentials:
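Cells at 2500 per well receive a 24 hr compound exposure at 37 C. Viability is measured as ATP-dependent luciferase luminescence, with AC50 modeled from qHTS concentration-response curves.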

A short description of assay [17]: Cell Viability - LYMP2-026 (AID 989).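 Note: cells exposed to compound for 24 h at 37 °C; nearly all actives have a fitted effect of over 50% in size.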 Note: potency is the fitted concentration of half-maximal effect. To be noted: LYMP2-026 lymphoblastoid cell viability, qHTS; series mostly up to 92.2 µM. In outline: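 Acute toxicity screen in complete culture medium, with 24 hr compound exposure at 37 C. Viability read as cellular ATP via luciferase reaction, with tetraoctylammonium bromide (6.4pM to 92 uM) as positive control.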
Assay [18] is described as follows: Cell Viability - LYMP1-002 - Assay at 40 hr (AID 994). Note: nearly all actives have a fitted effect of over 60% in size. To be noted: LYMP1-002 lymphoblastoid cell viability; series mostly up to 92.2 µM. In outline: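 Concentration-dependent ATP loss after 40 hr treatment at 37 C defined toxicity; AC50 values were obtained by fitting the standard Hill equation.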
Assay [19] concerns the target Estrogen receptor (Homo sapiens) (UniProt P03372). Put plainly: qHTS assay for small molecule agonists of estrogen receptor alpha signaling (AID 588514; calls by dose curve; note: nearly all actives have a fitted effect of over 70% in size; note: potency is the fitted concentration of half-maximal effect). To be noted: ER-alpha-UAS-bla HEK293, beta-lactamase ratio, 18 h; series mostly up to 76.8 µM. In outline: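 Fluorescence from CCF4 cleavage reports ER-alpha-driven beta-lactamase expression in HEK 293 cells treated 18 hrs at 37 C. Data normalized to 17-beta-estradiol (20 nM) and DMSO, fitted to Hill equation.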

In assay [20] the target is Voltage-gated inwardly rectifying potassium channel KCNH2 (Homo sapiens) (UniProt Q12809). Put plainly: qHTS Assay for Small Molecule Inhibitors of the Human hERG Channel Activity (AID 588834).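 Note: lower thallium flux fluorescence means stronger hERG block; nearly all actives have a fitted effect of over 50% in size.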 Note: potency is the fitted concentration of half-maximal effect. The conditions noted are these: U2OS BacMam hERG, FluxOR thallium flux fluorescence; series mostly up to 92.2 µM. The essentials:
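Thallium serves as surrogate for K+ influx through BacMam-delivered hERG in U2OS cells. Compounds are added for about 10 minutes after dye loading; stimulation buffer then starts flux, monitored kinetically on FDSS.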

Sequence of Estrogen receptor (Homo sapiens) (P03372 whole entry, looked up): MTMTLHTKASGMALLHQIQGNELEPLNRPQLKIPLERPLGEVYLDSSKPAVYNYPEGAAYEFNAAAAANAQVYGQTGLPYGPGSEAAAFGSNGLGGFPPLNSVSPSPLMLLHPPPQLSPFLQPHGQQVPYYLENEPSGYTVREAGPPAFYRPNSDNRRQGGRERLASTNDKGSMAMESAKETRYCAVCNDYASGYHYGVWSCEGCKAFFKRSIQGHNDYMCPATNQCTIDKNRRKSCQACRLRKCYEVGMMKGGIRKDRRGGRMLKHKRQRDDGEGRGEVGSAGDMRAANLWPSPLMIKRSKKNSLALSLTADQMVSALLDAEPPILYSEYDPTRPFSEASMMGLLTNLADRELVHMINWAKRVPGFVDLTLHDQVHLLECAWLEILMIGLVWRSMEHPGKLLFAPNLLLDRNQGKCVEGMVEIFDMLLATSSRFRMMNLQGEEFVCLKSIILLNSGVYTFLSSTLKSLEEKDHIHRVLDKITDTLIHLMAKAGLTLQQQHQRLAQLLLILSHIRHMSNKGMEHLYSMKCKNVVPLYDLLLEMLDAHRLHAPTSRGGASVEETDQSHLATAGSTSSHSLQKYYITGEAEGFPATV
Sequence of Voltage-gated inwardly rectifying potassium channel KCNH2 (Homo sapiens) (Q12809 whole entry, looked up): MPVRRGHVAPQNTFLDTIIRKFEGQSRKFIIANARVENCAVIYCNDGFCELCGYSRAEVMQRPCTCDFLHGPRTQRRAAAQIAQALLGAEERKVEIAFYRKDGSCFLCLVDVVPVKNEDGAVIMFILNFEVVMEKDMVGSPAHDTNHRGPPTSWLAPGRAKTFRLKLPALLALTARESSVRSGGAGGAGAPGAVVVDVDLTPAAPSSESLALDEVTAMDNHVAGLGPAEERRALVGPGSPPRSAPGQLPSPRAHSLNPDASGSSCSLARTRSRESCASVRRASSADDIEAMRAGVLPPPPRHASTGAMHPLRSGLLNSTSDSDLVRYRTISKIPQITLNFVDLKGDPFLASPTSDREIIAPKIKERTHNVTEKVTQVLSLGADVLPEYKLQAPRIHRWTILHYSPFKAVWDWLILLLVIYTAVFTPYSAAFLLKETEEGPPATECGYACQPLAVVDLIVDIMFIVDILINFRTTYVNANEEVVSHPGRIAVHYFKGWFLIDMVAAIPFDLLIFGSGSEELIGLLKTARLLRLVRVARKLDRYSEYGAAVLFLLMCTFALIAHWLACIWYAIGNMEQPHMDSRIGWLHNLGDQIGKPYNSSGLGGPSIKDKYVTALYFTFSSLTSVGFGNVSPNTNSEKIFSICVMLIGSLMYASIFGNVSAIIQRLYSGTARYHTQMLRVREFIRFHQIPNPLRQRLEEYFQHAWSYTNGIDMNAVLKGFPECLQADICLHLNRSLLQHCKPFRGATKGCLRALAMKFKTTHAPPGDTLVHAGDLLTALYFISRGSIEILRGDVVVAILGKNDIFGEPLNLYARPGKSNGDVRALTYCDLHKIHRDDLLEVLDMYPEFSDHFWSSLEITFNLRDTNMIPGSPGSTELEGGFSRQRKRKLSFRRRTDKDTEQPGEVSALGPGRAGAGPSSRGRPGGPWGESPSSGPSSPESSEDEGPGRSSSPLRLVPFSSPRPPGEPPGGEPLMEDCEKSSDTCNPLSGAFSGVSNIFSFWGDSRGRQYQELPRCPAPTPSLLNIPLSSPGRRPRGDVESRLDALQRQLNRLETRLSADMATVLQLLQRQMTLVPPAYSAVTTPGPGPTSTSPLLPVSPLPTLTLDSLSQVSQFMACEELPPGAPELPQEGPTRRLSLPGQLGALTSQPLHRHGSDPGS

With `CCNc1nc(Cl)nc(NC(C)C)n1`, in assay [1], the compound was called inactive. In addition, the Potency result in [2], in assay [3], in [4], in assay [5], in [6] and in [7] was “inactive” each time. In addition, the Potency entry in assay [8], in assay [9], in assay [10], in [11], in [12] and in assay [13] was “inactive” in each case. In addition, the Potency entry in assay [14], in [15], in assay [16], in assay [17], in [18] and in assay [19] was “inactive” in each case. In assay [20], the Potency result was “inactive”.
`CCc1cccc(CC)c1N(COC)C(=O)CCl`: the compound was called inactive in assay [1]. Also, the Potency result in assay [2], in assay [3], in [4], in assay [5], in assay [6] and in [20] was “inactive” each time. The Potency is 50.1 µM (active) in assay [8], 39.8 µM (active) in [15] and 50.1 µM (active) in assay [16].
For `CNC(=O)O/N=C/C(C)(C)SC`, the outcome in assay [1] was inactive. Further, the Potency entry in assay [2], in assay [3], in assay [4], in assay [5], in [6] and in assay [7] was “inactive” in each case. Moreover, the Potency entry in assay [8], in assay [10], in assay [11], in [12], in [13] and in assay [14] was “inactive” each time. Also, the Potency entry in assay [15], in [17], in assay [18], in assay [19] and in assay [20] was “inactive” in each case.
`C=CCc1ccc(OC)cc1`: the compound was called inactive in [1]. The Potency entry in assay [2], in assay [3], in assay [4], in assay [5], in [6] and in assay [7] was “inactive” each time. For the same compound, the Potency result in assay [8], in assay [9], in assay [10], in assay [11], in [12] and in assay [13] was “inactive” each time. In addition, the Potency result in [14], in [15], in assay [16], in assay [17], in assay [18] and in assay [20] was “inactive” in each case.
Regarding `ClC1=C(Cl)C2(Cl)C3C4C=CC(C4)C3C1(Cl)C2(Cl)Cl` (centres undefined), the Potency was 63.1 µM (active) in [9], 39.8 µM (active) in assay [11], 50.1 µM (active) in [16] and 50.1 µM (active) in assay [17]. In addition, the Potency entry in assay [18] was “inactive”.
As for `O=S1OCC2C(CO1)C1(Cl)C(Cl)=C(Cl)C2(Cl)C1(Cl)Cl` (centres undefined), the Potency in assay [4] was 25.1 µM (active); in assay [19], 1.41 µM (active); in assay [20], 28.2 µM (active). Also, the Potency result in assay [7], in [8], in [9], in assay [10], in [12] and in assay [13] was “inactive” throughout. Moreover, the Potency result in [14], in [15] and in [16] was “inactive” in each case.
Take `ClC1=C(Cl)C2(Cl)C3C(Cl)C=CC3C1(Cl)C2(Cl)Cl` (centres undefined): the Potency result in assay [10], in [12], in assay [13], in [14], in assay [17] and in [18] was “inactive” in each case.
Regarding `ClC(Cl)=C(c1ccc(Cl)cc1)c1ccc(Cl)cc1`, the compound was called inactive in assay [1]. Moreover, the Potency result in assay [2], in [3], in assay [4], in assay [5], in [6] and in assay [7] was “inactive” in each case. Moreover, the Potency result in assay [8], in assay [9], in assay [10], in assay [11], in [12] and in assay [13] was “inactive” throughout. Also, the Potency result in [14], in [15], in assay [16], in assay [17], in assay [18] and in [19] was “inactive” throughout.
On to `CCOCN(C(=O)CCl)c1c(C)cccc1CC`, for which the result in assay [1] was inactive. In addition, the Potency entry in assay [2], in assay [3], in assay [5], in assay [6] and in assay [20] was “inactive” throughout. Moreover, the Potency in assay [7], in assay [9] and in [11] was 50.1 µM (active) each time.
Take `CNC(=O)N(C)c1nnc(C(C)(C)C)s1`: in assay [19], the Potency result was “inactive”.
